# AID inh: inhibitors of human activation induced cytidine deaminase | AID 1347428 | AID deamination FRET fluorescence, UDG-coupled, 4 h | 91,000 compounds, 0.32% hits | Q9GZX7 | Potency, µM (doses to about 115 µM), most hits filed as inhibitors; note: potency is the fitted concentration of half-maximal effect; % is set by controls: 0 for no effect and ±100 for the full control effect; nearly all actives have a fitted effect of over 25% in size
# Target sequence (Q9GZX7 whole entry, looked up): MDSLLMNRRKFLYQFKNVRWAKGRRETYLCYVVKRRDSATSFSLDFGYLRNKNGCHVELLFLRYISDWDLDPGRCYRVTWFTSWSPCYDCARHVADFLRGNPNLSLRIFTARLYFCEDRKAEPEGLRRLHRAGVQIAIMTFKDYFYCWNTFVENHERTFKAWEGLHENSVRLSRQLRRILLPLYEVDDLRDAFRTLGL
# GPR32 ag: GPR32 (DRV1) agonism, beta-arrestin recruitment. activation, % at 76.9 µM. 48,000 compounds, 2.5% hits. O75388. CHO-K1 GPR32 beta-arrestin PathHunter luminescence, 90 min; zero percent set by DMSO-only wells. AID 1346428;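 active = activation of at least 60% and not above a set upper limit, about 1 call in 100 departs from these limits; inconclusive = activation of 40% to 60%, or above that upper limit; inactive = activation under 40%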; note: 0% is about no effect
#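 Readings come from a cell-based beta-arrestin complementation format: CHO-K1 GPR32 stable cells (2,500/well) treated 90 min with compounds, then beta-Gal substrate added for 1 h before chemiluminescence imaging.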
# UDG counter: blocks uracil-DNA glycosylase in AID counter-screen | Potency, µM (series often up to 115 µM), for inactives: at the top dose activity change, negative = inhibition, most hits filed as inhibitors | AID 1347430 | FRET deamination/UDG coupled assay, UDG read, 4 h | 91,000 compounds, 0.14% hits; note: potency is the fitted concentration of half-maximal effect; % is set by controls: 0 for no effect and ±100 for the full control effect; nearly all actives have a fitted effect of over 65% in size
# * marks the source's active call; other numbers are inactive results; i = inactive; u = inconclusive; x = no result shown; ! = not confirmed by another sample; [ ] = dose if it differs, or a comment. This is one part of a sample in which hits are shown more often than they occur. Unless noted, calls come from the whole dose curve; as a rule, active = well fitted curve in the direction sought with a large enough effect; inconclusive = small, poorly fitted or top-dose-only effect, or another doubt; inactive = no such curve, though single readings can be large; an effect the other way counts as inactive or inconclusive.
SMILES,AID inh,GPR32 ag,UDG counter
CSc1nc(N)c2c3c(sc2n1)CCCC3C (configuration not stated),i,x,-6.8%
Cc1cccc(N2CCN(C(=O)c3c(C)oc4ncnc(N5CCOCC5)c34)CC2)c1C,i,-11.0,-0.3%
Cn1cccc1/C=C(\C#N)c1ccc(Br)cc1,i,x,-11.8%
Cc1cccc(C(=O)Nc2nnc(S(=O)(=O)N3CCCc4ccccc43)s2)c1,u,48.3,-4.8%
COc1ccccc1Nc1nn2c(=O)c3ccc(C(=O)NCc4cccs4)cc3nc2s1,i,-6.1,-6.8%
CCc1c(C)sc2c1CCN(Cc1ccccc1F)C2c1ccccc1 (configuration not stated),i,32.6,-12.9%
COc1ccc(NC(C)=O)c(NC(=O)CSc2nc3ccccc3o2)c1,i,x,0.0%
CC(Cc1cccs1)N(Cc1ccc(Cl)cc1)C(=O)C1CC1 (configuration not stated),i,x,-4.2%
CCC1CCCCN1S(=O)(=O)c1cc2c3c(c1)CC(=O)N3CCC2 (configuration not stated),i,-33.4,89.1µM*
COc1ccc(C2C(C#N)=C(N)OC(C(C)(C)C)=C2C#N)cc1 (configuration not stated),i,x,-8.6%
O=C1CCCC2=C1C(c1ccc(C(F)(F)F)cc1)C1=C(N2)c2ccccc2C1=O (configuration not stated),i,x,-0.7%
Cc1ccc(N=C2NC(=O)CC(C(=O)Nc3cc(C(F)(F)F)ccc3Cl)S2)cc1 (configuration not stated),i,80.5*,0.3%
Cc1ccc(Cn2c(C(=O)O)c(CNCc3cccs3)c3ccc(C)cc32)cc1,u,110.5*,-1.5%
CCOCc1ccc(CNC(=O)c2nccnc2N)cc1,i,x,-4.9%
CCC(=O)Nc1ccc(-c2csc(Nc3ccc(OC)cc3)n2)cc1,i,x,5.0%
Cc1ccc(C(=O)c2sc(Nc3ccc(F)cc3)c(C#N)c2N)cc1,i,85.9*,5.0%
COc1ccccc1NC(=O)C1CCN(c2nccnc2Sc2ccc(C)cc2)CC1,i,x,u
CCONC(=O)C(NC(=O)Cc1ccc2ccccc2c1)C(C)C (configuration not stated),i,x,-3.0%
Cc1nc2nc(NC(=O)c3ccc(C(C)(C)C)cc3)[nH]n2c(=O)c1Cl,31.6µM*,37.5,5.0%
Cc1ccc(S(=O)(=O)Nc2ccc(-c3cn4ccsc4n3)cc2)cc1,i,x,-1.6%
Cc1ccc(Cl)cc1-n1ncc2c(NC3CCCCC3)ncnc21,u,67.6*,u
COc1ccc2nc(Nc3nc(C)c(CCC(C)C)c(=O)[nH]3)nc(C)c2c1,i,x,2.9%
CC(C)(C)NCC(O)c1ccc(O)c(CO)c1 (configuration not stated),i,-8.8,-4.3%
Cc1cc(=O)n(Cc2ccccc2)c2c1c(C)nn2C,i,u,u
Cc1ccc(C)c(CNC(=O)C2CCCCN2S(=O)(=O)c2ccc(F)cc2)c1 (configuration not stated),i,-6.8,u
SMILES,AID inh,GPR32 ag,UDG counter
C[C@H](NS(=O)(=O)/C=C/c1ccccc1)C(=O)OCC(=O)c1c[nH]c2ccccc12,i,x,1.5%
Cn1ccc2c(OCC(=O)NCc3ccccc3Cl)cccc2c1=O,i,86.1*,19.4%
O=C(CC1N=C2c3ccccc3N=C(SCc3ccccc3F)N2C1=O)NCCc1ccccc1 (configuration not stated),35.5µM*,33.9,u
CCN(CC)c1ccc(NC(=O)C2CCN(c3nnc(-n4cccc4)s3)CC2)c(C)c1,i,60.4*,-7.8%
O=c1oc2ccc(Br)cc2cc1S(=O)(=O)N1CCCCC1,i,x,-6.4%
COc1ccc(Nc2ncnc3c2nc2n3CCCCC2)cc1,i,76.9*,-5.8%
CC(C)(C)c1ccc(C2Sc3ccccc3NC3=C2C(=O)c2ccccc23)cc1 (configuration not stated),i,-52.0,89.1µM*
c1ccc(-c2noc(CSc3nnnn3C3CCCCC3)n2)cc1,i,x,89.1µM*
Cc1ccc(C)c(Nc2nn3c(=O)c4ccc(C(=O)NCc5cccs5)cc4nc3s2)c1,39.8µM*,10.1,-19.7%
Cc1ccc(Cn2cc(C(=O)c3ccc(C)cc3)c(=O)c3ccc(C)nc32)cc1,i,-0.3,-0.1%
CC(=O)Nc1ccc2nc(SCCOc3ccccc3Cl)sc2c1,u,69.4*,-15.3%
FC(F)(F)c1ccc(Cl)c(N/N=C/C=C/c2ccccc2)c1,i,x,-4.3%
COc1ccc(NC(=O)c2ccco2)cc1NC(=O)COc1cc(C)cc(C)c1,i,12.5,-2.6%
CNCCC(Oc1ccccc1C)c1ccccc1 (configuration not stated),i,-13.2,-0.4%
O=C(NCCc1ccccc1)C1CCC(CNS(=O)(=O)c2ccccc2)CC1 (configuration not stated),i,-13.1,-3.9%[57.5 µM]
